Measured values taken from article PMC13494018.
Values without a mark were called inactive. How the calls were made is not given here.

B1: design_622_fcc41892-afde-4fb9-b6e8-b664fffd6a75_1048_dldesign_0_cycle1_af2pred (protein)
chain: NPAVERARNVAEYAKQLIDFATANPAVPQALVDAAKAVLEAATKAAKEAEEDPSKAPEVLKRADEALAQANAISAQAAKAATAA
B2: design_622_fcc41892-afde-4fb9-b6e8-b664fffd6a75_1090_dldesign_0_cycle1_af2pred (protein)
chain: AAALAEATAMQFVRQAKATTDPERKRALARGAALALQSVVSPEEAARKTAEMAEALGAPPEVIAAARALL
B3: design_622_fcc41892-afde-4fb9-b6e8-b664fffd6a75_1399_dldesign_0_cycle1_af2pred (protein)
chain: GAALAAAKGVAEQVKRVAEEAEAADPSLAPIMEEYKRRAEELLKKAQENASDEAKVNEYLAELVELLGEVARLRREALAA
B4: design_622_fcc41892-afde-4fb9-b6e8-b664fffd6a75_1277_dldesign_0_cycle1_af2pred (protein)
chain: SEEIIKKAEEIKEKAEKLLKEAAKLTPEQQKAAIKEMSKNLGELTELAKTASPEELKVINEAMNAAAKASVALAAKAA
B5: design_622_fcc41892-afde-4fb9-b6e8-b664fffd6a75_788_dldesign_0_cycle1_af2pred (protein)
chain: SAAAEQLTLAAVRALSASAVAAEDPASSEQLFAVARDIADAASPETRARGLAIVDAARARAAARRAARAAAA
B6: design_622_fcc41892-afde-4fb9-b6e8-b664fffd6a75_667_dldesign_0_cycle1_af2pred (protein)
chain: SAEEAVRKGEELTREAIKLAEEAVKGTPEKAKKAVEEIVKKMAEAIKASPAYGLLIANQARAIYLEAGKEDEAKAVKEGYKKALELAA
B7: design_622_fcc41892-afde-4fb9-b6e8-b664fffd6a75_1349_dldesign_0_cycle1_af2pred (protein)
chain: AEASQALARRFIDATLAQMLAQIAAASAEEARRIAEAGLKAIEVAAQALPAEERAARVAEARERGAAAIAAKE
B8: design_622_fcc41892-afde-4fb9-b6e8-b664fffd6a75_572_dldesign_0_cycle1_af2pred (protein)
chain: EEELKKAVEEAKKEAKKAIETATQAIKLAQNYPALQAMAQAVKDAAKKALEKAEKGDLETAKRELQALKANLQMAQLLLESAQAG
B9: design_622_fcc41892-afde-4fb9-b6e8-b664fffd6a75_655_dldesign_0_cycle1_af2pred (protein)
chain: SMEAAAREAGKAEAEKVFAEAKAEGLGLGEAAKRIHDIFSKVSKFNPEFGAIARNAALAELQKLALAADA
B10: design_622_fcc41892-afde-4fb9-b6e8-b664fffd6a75_393_dldesign_0_cycle1_af2pred (protein)
chain: AAAEAAAKAAALKAKADAAAAKGEEYYAKGKEYAAKGDVEKASEYYLEAIKYYSEAAKYYAKVDPALADAAMKKAQEATKQMMALAK
B11: design_622_fcc41892-afde-4fb9-b6e8-b664fffd6a75_786_dldesign_0_cycle1_af2pred (protein)
chain: DLLAEALRLAERAVEALREDPEEGRRLLEELAELGRRALAEKGDGLAVLLGLAARRALRLLEEDPEEARDFLERAVAFVRAQS
B12: design_622_fcc41892-afde-4fb9-b6e8-b664fffd6a75_877_dldesign_0_cycle1_af2pred (protein)
chain: SEEYRRRAEELERRAREAAEEARRAERAEELRRYAEELRRIANEAMRLAMEAAQAGGDPEVVVRAVEVAVEALRAAGEAYRRAEELE
B13: design_622_fcc41892-afde-4fb9-b6e8-b664fffd6a75_1097_dldesign_0_cycle1_af2pred (protein)
chain: SASEVAIKGGTALVNGAARAGIERIRRAGGGEADVERVKKIAEEAKKKIKAAKADAAKIGAIASEAVEEIRKLTEEVEKKA
B14: design_622_fcc41892-afde-4fb9-b6e8-b664fffd6a75_365_dldesign_0_cycle1_af2pred (protein)
chain: AEAAKKNIEIAAKAGEAAVKNLKTMKPEDAKKLYEVVKDLAEYMKEQGKKAPEQAELAKEKAEKIEEEAKKALKEVEEKGKKA
B15: design_622_fcc41892-afde-4fb9-b6e8-b664fffd6a75_876_dldesign_0_cycle1_af2pred (protein)
chain: AEAERLRAGAESVLKMADVAYQAAKASAANPAAVAQAIASMTAAYKNAAELYREAGDEEKAKAALAKGDADVAAAKALAA
B16: design_622_fcc41892-afde-4fb9-b6e8-b664fffd6a75_316_dldesign_0_cycle1_af2pred (protein)
chain: DALKVIEEYTKKALENIEDRELAALYLANMGVKVAQLVGDGSIGALAMKAAAEAYKSSVEEAKKIIKETAEKIKKIVE
B17: design_622_fcc41892-afde-4fb9-b6e8-b664fffd6a75_281_dldesign_0_cycle1_af2pred (protein)
chain: MKEKEKKLVEEAEKLLKEAKALPATPEGAQQAVQYGQKAAELGKKIKEAGGTKEAAEKAYQYANEAFKIAAQLGAQAA
B18: design_622_fcc41892-afde-4fb9-b6e8-b664fffd6a75_413_dldesign_0_cycle1_af2pred (protein)
chain: SEKEEASKKLKELEEEGNKAYEKGKAAAAAGDTGAAGAELVKIVKMSSEAYKLSKYIPEEGKKVSDELSAKAVELSKLLTA
B19: design_622_fcc41892-afde-4fb9-b6e8-b664fffd6a75_1089_dldesign_0_cycle1_af2pred (protein)
chain: AATKEEAQKAMVEASEVATELLRKAGEAYKAGDEELAEELRRAANELMRAMVQAAKDPAKGLEAVKKAVERGKELLKRAEEALKKA

Target: CD276, Q5ZPR3
Sequence (Q5ZPR3 whole entry): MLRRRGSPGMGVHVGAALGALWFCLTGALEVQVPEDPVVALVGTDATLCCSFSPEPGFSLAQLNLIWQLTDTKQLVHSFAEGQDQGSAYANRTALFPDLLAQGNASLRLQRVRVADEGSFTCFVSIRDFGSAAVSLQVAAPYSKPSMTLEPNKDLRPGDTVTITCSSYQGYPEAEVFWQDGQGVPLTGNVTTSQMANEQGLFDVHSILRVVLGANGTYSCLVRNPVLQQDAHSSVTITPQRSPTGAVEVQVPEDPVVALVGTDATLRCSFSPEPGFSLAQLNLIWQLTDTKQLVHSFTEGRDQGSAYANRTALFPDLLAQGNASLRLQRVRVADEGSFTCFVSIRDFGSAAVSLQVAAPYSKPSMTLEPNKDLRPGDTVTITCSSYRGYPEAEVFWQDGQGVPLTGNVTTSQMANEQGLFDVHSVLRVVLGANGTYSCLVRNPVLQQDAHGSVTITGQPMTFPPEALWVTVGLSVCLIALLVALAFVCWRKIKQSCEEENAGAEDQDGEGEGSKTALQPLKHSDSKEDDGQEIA

Binder | binding in a display sort
B1 | not found
B2 | not found
B3 | not found
B4 | not found
B5 | not found
B6 | not found
B7 | not found
B8 | not found
B9 | not found
B10 | not found
B11 | not found
B12 | not found
B13 | not found
B14 | not found
B15 | not found
B16 | not found
B17 | not found
B18 | not found
B19 | not found
